Assay outcomes as filed in PubChem BioAssay.
Sampled rows, rich in hits. Any-hit rate of the full collection: about 10%.
HEK293 tox – Cytotoxic Profiling in HEK 293 Cell Line of Diverse Libraries Using Quantitative High-Throughput Screening; HEK 293 viability, ATP luminescence (CellTiter-Glo), 48-72 h; Potency, µM (series often up to 115 µM), for the others: at the highest dose activity change, negative = cytotoxicity, hits mostly inhibitors; actives 6.6% (n = 94,000); AID 1345083, 2018; also: % is scaled to controls: 0 for no effect and ±100 for the full control effect; nearly all actives have a fitted effect of over 60% in size
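Luminescence from cellular ATP, measured with CellTiter-Glo, indicates HEK 293 viability. Cells plated at 250 cells/well are treated with compound for 48 or 72 hr at 37 degree Celsius before reagent addition.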
GPT2 inhibitor – Primary qHTS assay for inhibitors of Glutamate pyruvate transaminase 2 (GPT2) | Recombinant GPT2, coupled pyruvate oxidase/HRP Amplex Red fluorescence | Potency, µM (series often up to 57.7 µM), for inactives: at the top dose activity change, negative = inhibition, hits mostly inhibitors | actives 0.25% (n = 100,000) | AID 1671188, 2021; also: % is scaled to controls: 0 for no effect and ±100 for the full control effect; nearly all actives have a fitted effect of over 60% in size
Target sequence (Q8TD30 whole entry, looked up): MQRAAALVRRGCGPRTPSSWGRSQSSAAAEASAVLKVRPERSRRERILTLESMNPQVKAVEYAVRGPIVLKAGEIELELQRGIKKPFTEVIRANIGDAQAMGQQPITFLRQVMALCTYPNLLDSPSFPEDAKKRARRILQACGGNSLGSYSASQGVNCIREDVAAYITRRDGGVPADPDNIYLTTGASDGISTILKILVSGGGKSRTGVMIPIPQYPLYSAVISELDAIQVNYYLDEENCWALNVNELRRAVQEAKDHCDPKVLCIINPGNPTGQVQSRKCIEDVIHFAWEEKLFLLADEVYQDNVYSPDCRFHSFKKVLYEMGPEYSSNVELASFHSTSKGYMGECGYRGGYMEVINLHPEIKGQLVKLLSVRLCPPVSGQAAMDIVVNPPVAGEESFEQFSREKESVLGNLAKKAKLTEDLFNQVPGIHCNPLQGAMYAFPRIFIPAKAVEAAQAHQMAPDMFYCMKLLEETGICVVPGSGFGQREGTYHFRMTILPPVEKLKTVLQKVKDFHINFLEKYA
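GPT2 10ng/uL, a-KG 250uM, L-Ala 2mM, HEPES pH7.5 + 0.0001% Tween; 30 min RT. Then Amplex mix (PO/HRP/ThPP), 30 min RT dark, fluorescence. AOA 50uM used as positive control.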
FLuc inh-1 – Firefly luciferase inhibition profiling of diverse chemical library using quantitative high-throughput screening; Luciferin 4-monooxygenase (Photinus pyralis), P08659; actives 2.5% (n = 76,000); Potency, µM (series often up to 115 µM), usual class: inhibitors; AID 1347043, 2019; purified P. pyralis luciferase, luminescence, biochemical; also: % is scaled to controls: 0 for no effect and ±100 for the full control effect; nearly all actives have a fitted effect of over 65% in size
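Luminescence read by CCD imager after adding enzyme (10nM final) to wells holding compound, titrated in qHTS. Substrates 10uM each D-luciferin and ATP; buffer 50mM Tris acetate pH 7.5, 10mM Mg acetate, Tween-20, BSA.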
3T3 cytotox – Cytotoxic Profiling in NIH 3T3 Cell Line of Diverse Libraries Using Quantitative High-Throughput Screening | NIH 3T3 viability, CellTiter-Glo ATP luminescence, 48-72 h | Potency, µM (highest dose often 96.7 µM), without a hit: top-dose activity change, negative = cytotoxicity, actives largely listed as inhibitors | actives 4.3% (n = 94,000) | AID 1345082, 2018; also: % is scaled to controls: 0 for no effect and ±100 for the full control effect; nearly all actives have a fitted effect of over 55% in size
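Cells were seeded at 400 per well, treated with pin-transferred compound, and kept 48 or 72 hr at 37 °C before CellTiter-Glo addition and luminescence imaging of cellular ATP.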
NPR1 antag – Natriuretic polypeptide receptor (hNpr1) antagonism - Primary qHTS; Atrial natriuretic peptide receptor 1 (Homo sapiens), P16066; Potency, µM (titrated, usually from 46.3 µM), for the others: top-dose activity change, negative = inhibition, usual class: inhibitors; actives 1.6% (n = 76,000); HEK293 hNpr1 GloSensor cGMP, ANP-stimulated luminescence; AID 1347048, 2019; calls by dose curve; also: % is scaled to controls: 0 for no effect and ±100 for the full control effect; nearly all actives have a fitted effect of over 60% in size
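HEK293 cells stably expressing human Npr1 and cGMP GloSensor pGS-40F, loaded 2 h with 2% GloSensor reagent, given compound 30 min at room temperature. Luminescence read before and 20 min after 0.1 nM hNppA.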
FLuc SDR -ATP – Firefly luciferase (FLuc-C-HiBiT) SDR gain of signal screen - without ATP; shares compounds with FLuc inh-1; Purified FLuc-C-HiBiT, Nano-Glo HiBiT luminescence, no ATP; Potency, µM (titrated, usually from 32.7 µM), inactives show top-dose activation (signal gain), usual class: activators; actives 7.8% (n = 1,300); AID 1963318, 2024; also: nearly all actives have a fitted effect of over 55% in size
FLuc SDR ATP – Firefly luciferase (FLuc-C-HiBiT) SDR gain of signal screen - plus ATP. shares compounds with FLuc inh-1. purified FLuc-C-HiBiT + ATP, HiBiT complementation luminescence. Potency, µM (doses to about 32.7 µM), for inactives: top-dose activation (gain of signal), actives largely listed as activators. actives 8.7% (n = 1,300). AID 1963319, 2024;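 also: signal reports ligand binding via conformational change of the enzyme rather than luciferase catalysis; % of control where 0% means no effect; nearly all actives have a fitted effect of over 55% in size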
FLuc inh-2 – Firefly luciferase (FLuc-C-HiBiT) enzymatic inhibition screen - Functional assay; actives 42% (n = 1,300); purified FLuc-C-HiBiT enzyme, luciferin luminescence; Potency, µM (highest dose often 32.7 µM), for inactives: at the highest dose activity change, negative = inhibition, hits mostly inhibitors; AID 1963320, 2024; shares compounds with FLuc inh-1; also: % is scaled to controls: 0 for no effect and ±100 for the full control effect; nearly all actives have a fitted effect of over 70% in size
The depositor's hits bear a star; i = inactive; u = inconclusive; x = not tested or not shown; [ ] = remark or other dose. Unless noted, calls follow the shape of the dose curve; as a rule, active = well fitted curve in the direction sought with a large enough effect; inconclusive = small, poorly fitted or top-dose-only effect, or another doubt; inactive = no such curve, though single readings can be large; an effect the other way counts as inactive or inconclusive. Potency is read from the fitted curve at half-maximal effect.

SMILES	HEK293 tox	GPT2 inhibitor	FLuc inh-1	3T3 cytotox	NPR1 antag	FLuc SDR -ATP	FLuc SDR ATP	FLuc inh-2
CCNC(=O)c1n[nH]c2c1CN(C(=O)c1ccccc1F)CC2	4.0%	i	i	-4.7%	8.7%	x	x	x
Cc1cc(C)cc(NC(=O)C2CCN(C(=O)c3ncn4c3COC(c3ccccc3)C4)CC2)c1 (centres undefined)	6.3%	4.3%	8.91µM*	i	-3.3%	15.6%	u	3.13µM*
COc1ccccc1-c1cc(C(=O)NCc2ccccc2)nn2cnnc12	u	i	x	u	x	x	x	x
O=[S+]([O-])(c1cccc(C(F)(F)F)c1)N1CCN(c2ccnc3ccnn23)CC1	u	i	x	u	x	x	x	x
C#CCNC(=O)c1cc(C(C)(C)C)c2cccn2n1	-29.9%[172 µM]	-15.1%[88.5 µM]	x	-16.0%[138 µM]	x	x	x	x
Fc1cc(Nc2cnc3ccc(-c4ccccc4)nn23)cc(N2CCOCC2)c1	44.7µM*	-20.5%[88.5 µM]	12.6µM*	31.6µM*	-26.8%[70.6 µM]	13.5%[49.3 µM]	11.3%[49.3 µM]	u
Cc1noc2c(NCc3cnccn3)cc(-c3ccccc3)nc12	-23.6%[172 µM]	i	i	u	8.1%[70.6 µM]	x	x	x
CCOc1ccccc1C(=O)Nc1nc2c(s1)CC(C)CC2 (centres undefined)	x	x	x	x	x	14.3%	8.4%	4.42µM*
CSc1ccc(-c2nc3c([nH]2)CC(C)(C)CNC3=O)cc1	u	-0.9%[11.5 µM]	12.6µM*	-24.2%	-22.8%	31.5%	17.3%	u
COc1cccc([S+](=O)([O-])N2CCN(CCn3nc4n(c3=O)CCCC4)CC2)c1	i	x	x	-4.9%	x	x	x	x
Cc1ccc(NC(=O)C2CCN(c3nc(-c4ccc(C(C)C)cc4)no3)CC2)c(Cl)c1	x	x	x	x	x	17.9%	u	u
C=Cc1ccc(-c2nc3ccc(OC)cc3s2)cc1	x	x	x	x	x	12.4µM*	u	0.442µM*
COc1cccc(CN2CCc3nc(Nc4ccc5c(c4)OCCO5)ncc3C2)c1	x	x	x	x	x	16.6%	13.0%	u
c1ccc(CN2CCNc3cc(-c4ccncc4)ncc3C2)cc1	u	u	u	-19.3%[138 µM]	2.4%[70.6 µM]	x	x	x
O=C(NCC1CC1)c1cn2cc(-c3cccc(C(F)(F)F)c3)sc2n1	u	-2.2%	x	-27.8%	x	x	x	x
CC(=O)N1CCN(C(=O)C2CCCN(Cc3cccc(-c4ccc(F)cc4F)c3)C2)CC1 (centres undefined)	u	-1.1%	x	-26.9%	x	x	x	x
Clc1cccc(CN2CC[C@H](c3nc4ccccc4o3)C2)c1	u	i	i	-20.0%[174 µM]	-7.3%[70.6 µM]	x	x	x
CN(C(=O)OC(C)(C)C)c1ccc(-c2nc3ccccc3s2)cc1	x	x	x	x	x	1.4µM*	0.351µM*	0.0989µM*
Cc1nc(CN2Cc3nc(N(C)c4ccccc4)ccc3OCC2=O)cs1	u	-12.6%[88.5 µM]	i	u	u	x	x	x
NC(=O)C(=O)N1CCN2C(=O)c3cc(-c4ccc(Cl)cc4)ccc3NC(=O)[C@@H]2C1	u	-5.9%[88.5 µM]	i	u	-1.2%[70.6 µM]	x	x	x
COc1cccc(Nc2cc3c(cn2)CN(Cc2cccnc2)CCN3)c1	u	-6.2%[88.5 µM]	5.01µM*	u	-17.1%[70.6 µM]	u	13.9%[49.3 µM]	u
CC(C)CNC(=O)N1CCCC(c2nn[nH]n2)C1 (centres undefined)	i	-3.3%	i	i	1.1%	x	x	x
C[C@@H]1C(=O)O[C@H]2[C@H]1CC[C@@]1(C)Cc3sc(NC(=O)CCC(=O)O)nc3[C@@H](C)[C@H]21	1.5%[172 µM]	i	u	-4.1%[174 µM]	-17.2%[70.6 µM]	x	x	x
COc1cccc(CN2CCNc3cc(Nc4ccccc4)ncc3C2)c1	39.8µM*	-2.4%[88.5 µM]	5.62µM*	39.8µM*	-18.4%[70.6 µM]	20.9%[49.3 µM]	15.4%[49.3 µM]	u
CNC(=O)[C@@H]1CN(C(=O)c2ccc(C(C)C)cc2)C[C@H]1CO	-7.1%	i	i	-17.9%	-0.1%	x	x	x
SMILES	HEK293 tox	GPT2 inhibitor	FLuc inh-1	3T3 cytotox	NPR1 antag	FLuc SDR -ATP	FLuc SDR ATP	FLuc inh-2
O=C(NCc1ccc(Cl)cc1)C1CN(C2CCCCC2)C(=O)N1 (centres undefined)	-7.7%	2.0%	x	-21.2%	x	x	x	x
COc1cccc(-c2nc(-c3cccc(C(=O)O)c3)no2)c1	x	x	x	x	x	12.4µM*	0.007µM*	0.0039µM*
CC(=O)NC1(C)CCN(Cc2cccc(-c3ccc4ccccc4c3)c2)C1 (centres undefined)	35.5µM*	0.5%[88.5 µM]	1.78µM*	28.2µM*	u	12.2%[49.3 µM]	u	11.4µM*
O=C1[C@@H]2C[C@@H](O)CN2C2(CN(Cc3cccs3)C2)C(=O)N1Cc1cccc(Cl)c1	u	-8.5%[88.5 µM]	i	u	6.5%[70.6 µM]	x	x	x
COCCN1C(=O)c2cccn2CC1CNC(=O)CCc1nc2ccccc2[nH]1 (centres undefined)	-1.1%	i	i	i	2.6%	x	x	x
O=C(Nc1ccccc1)c1nc2c(o1)CCN(Cc1ccccn1)CC2	u	-6.9%[88.5 µM]	3.98µM*	u	u	26.0%[49.3 µM]	u	u
COc1ccccc1C(=O)N1CCC(Cc2nc(C(C)C)no2)CC1	u	-6.1%	i	-20.4%	-4.3%	x	x	x
COCCOC1CCN(S(=O)(=O)c2cccc(OC)c2)CC1	7.2%	1.9%	i	i	-3.2%	x	x	x
Cc1cn2nc(C(=O)NCCc3ccccc3)cc2c(=O)[nH]1	-1.9%	-2.4%	10µM*	3.7%	-21.3%	u	u	u
Cn1ccc2c(C(=O)NCCc3cnc[nH]3)nc(-c3ccc(N4CCOCC4)cc3)cc21	u	-11.2%[88.5 µM]	1µM*	u	-1.9%[70.6 µM]	u	u	4.53µM*
Cc1cccc(CNC(=O)c2nnn3cc(C)[nH]c(=O)c23)c1	7.2%	i	i	-20.0%	3.7%	x	x	x
